Experimental findings from PMC4336329 (PLoS ONE, 2015) are described below.

About 14,000 (4.5%) of roughly 310,000 compounds showed an effect of 50% or more. Effects have a minus sign here. For the sample, strong results were picked, then their nearest neighbours and some compounds at random.
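Further: peak tail current of the secondary pulse compared with the same well before compound.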

Sequence of human ether-à-go-go-related gene (hERG) potassium channel (Q12809 whole entry, looked up): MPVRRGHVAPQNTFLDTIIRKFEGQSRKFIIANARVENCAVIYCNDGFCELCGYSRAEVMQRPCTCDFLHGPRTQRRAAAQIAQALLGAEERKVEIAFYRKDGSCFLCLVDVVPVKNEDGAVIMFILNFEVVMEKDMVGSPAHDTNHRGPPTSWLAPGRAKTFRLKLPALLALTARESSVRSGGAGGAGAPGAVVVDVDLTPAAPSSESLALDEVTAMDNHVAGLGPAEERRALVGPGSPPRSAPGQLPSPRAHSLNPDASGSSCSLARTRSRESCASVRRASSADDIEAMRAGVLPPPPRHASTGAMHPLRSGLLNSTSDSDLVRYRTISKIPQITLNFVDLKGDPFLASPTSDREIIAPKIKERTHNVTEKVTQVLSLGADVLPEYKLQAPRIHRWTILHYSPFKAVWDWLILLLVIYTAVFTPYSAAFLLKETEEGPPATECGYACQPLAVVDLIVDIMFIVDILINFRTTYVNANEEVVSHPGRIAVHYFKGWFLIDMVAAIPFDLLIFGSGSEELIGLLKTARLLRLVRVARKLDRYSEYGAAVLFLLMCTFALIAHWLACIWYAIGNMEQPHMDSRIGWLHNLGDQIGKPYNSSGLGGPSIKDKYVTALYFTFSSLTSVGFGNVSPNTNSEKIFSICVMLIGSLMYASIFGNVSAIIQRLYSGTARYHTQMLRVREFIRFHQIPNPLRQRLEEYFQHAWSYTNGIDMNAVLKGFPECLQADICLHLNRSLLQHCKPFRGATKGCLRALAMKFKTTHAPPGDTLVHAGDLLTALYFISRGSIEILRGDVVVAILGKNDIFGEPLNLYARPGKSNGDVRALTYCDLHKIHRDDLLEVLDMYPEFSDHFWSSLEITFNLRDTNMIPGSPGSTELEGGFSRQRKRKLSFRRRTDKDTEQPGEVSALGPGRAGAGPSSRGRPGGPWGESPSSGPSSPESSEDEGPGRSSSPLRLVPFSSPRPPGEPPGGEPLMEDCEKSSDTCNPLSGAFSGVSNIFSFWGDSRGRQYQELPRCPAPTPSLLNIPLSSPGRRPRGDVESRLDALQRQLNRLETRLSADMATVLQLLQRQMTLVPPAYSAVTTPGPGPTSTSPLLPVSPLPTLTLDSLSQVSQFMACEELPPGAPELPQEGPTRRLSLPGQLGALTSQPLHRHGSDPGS

The assay concerns the target human ether-à-go-go-related gene (hERG) potassium channel (human, UniProt Q12809). The assay can be described thus: primary screen, population patch clamp on CHO cells stably expressing hERG; higher = less effect of the substance.
As to `Cc1ccc(-c2nn(-c3cccc(F)c3)cc2CN(Cc2nccn2C)C(C)C)o1`, the “hERG current change (%, negative = inhibition) at 10uM” value is on record as -21.4%.

On to `Fc1ccccc1N1CCN(Cc2ccc3c(c2)OCO3)CC1`, for which the “hERG current change (%, negative = inhibition) at 10uM” value is listed as -26.8%. Consider `CCOc1ccc(-c2cc(C)[n+](CCO)c(-c3ccc(OCC)cc3)c2)cc1.[O-][Cl+3]([O-])([O-])[O-]`, for which the “hERG current change (%, negative = inhibition) at 10uM” value is given as -62.6%. With `CN(C)CCNc1ncnc2sc(-c3ccccc3)cc12`, the “hERG current change (%, negative = inhibition) at 10uM” value is on record as -21.1%. Consider `CCC(=O)N1CCN(CCN=CC2=C(O)CC(c3cccs3)CC2=O)CC1` (stereo not shown), for which the “hERG current change (%, negative = inhibition) at 10uM” value is reported as -9.43%. As to `Cc1ccc(S(=O)(=O)c2cc3c(=O)n4ccccc4nc3n(Cc3ccco3)c2=N)cc1C`, the “hERG current change (%, negative = inhibition) at 10uM” value was -4.4%. As to `c1ccc(Nc2c3c(nc4ncnn24)CCC3)cc1`, the “hERG current change (%, negative = inhibition) at 10uM” value is on record as -54.5%.

Consider `Cc1ccc(CN2CCN(C(=O)c3ccco3)CC2)cc1`, for which the “hERG current change (%, negative = inhibition) at 10uM” value is on record as -13.5%.

On to `O=C(c1ccco1)N1CCC(c2nc3ccccc3[nH]2)CC1`, for which the “hERG current change (%, negative = inhibition) at 10uM” value is on record as -5.9%. Then `CC(C)C[C@H](NC(=O)c1nc[nH]c1C(=O)NCc1ccccc1)C(=O)OCc1ccccc1`, with -7.88%; and `Cc1c(C(=O)N2CCCCC2)c(S(=O)(=O)N2CCC(C)CC2)c(C)n1C`, with 3.48%. The value for `CCOC(=O)N1CCC(NC(=O)COc2cc(=O)n(C)c3ccccc23)CC1` was 6.6%; that for `COc1ccc(C(=O)N/C(=C/c2cccnc2)C(=O)NCc2ccco2)cc1OC` was 9.12%; that for `O=C(NCC(c1ccco1)N1CCc2ccccc2C1)c1cccc(F)c1` (stereo not shown) was -63.5%.

`COc1ccc(Cc2noc(CN3CCN(Cc4csc(C)n4)CC3)n2)cc1OC`: the “hERG current change (%, negative = inhibition) at 10uM” value is on record as 18.2%.

Take `O=C(Nc1ccc(C(F)(F)F)cc1)N1CCN(c2ccnc3cc(Cl)ccc23)CC1`: the “hERG current change (%, negative = inhibition) at 10uM” value is on record as -62.2%. For `CCCOc1ccc(N2C(=O)CC(N3CCN(c4ccc([N+](=O)[O-])cc4)CC3)C2=O)cc1` (stereo not shown), the “hERG current change (%, negative = inhibition) at 10uM” value is recorded as -73.8%. Then `O=C(COC(=O)c1ccc(F)c(S(=O)(=O)N2CCOCC2)c1)NC1CC1`, with -17.4%; and `CC[N+](C)(CC)CCCCOc1ccc2c(c1)C(=O)c1cc(OCCCC[N+](C)(CC)CC)ccc1-2.[I-]`, with 12.9%. For `CC(=O)N1CCC(N(CCN2CCOCC2)C(=S)Nc2cccc(C)c2)CC1`, the “hERG current change (%, negative = inhibition) at 10uM” value is 0.988%.

As to `Cc1cccc2sc(N(CCCN(C)C)C(=O)c3ccc(C(=O)c4ccccc4)cc3)nc12`, the “hERG current change (%, negative = inhibition) at 10uM” value is listed as -53.2%. `Clc1ccc2c(c1)c1cc(Cl)ccc1n2CN1CCOCC1`: the “hERG current change (%, negative = inhibition) at 10uM” value was -1.99%. The value for `Cc1sc2cc3c(c(C(=O)c4ccccc4)[n+]2c1C)-c1cccc2cccc-3c12.[Br-]` was -77.1%; that for `Cc1ccc(OCCNC(=O)/C=C/c2ccccc2)cc1C` was -8.32%.

Regarding `CN(O)/C=c1/ccc2c(n1)C(=O)C=CC=2`, the “hERG current change (%, negative = inhibition) at 10uM” value is reported as -8.33%. As for `Cc1ccccc1-n1ncc2c1CC(C)(C)CC2NC(=O)C1=CC(=O)CC(C)(C)O1` (stereo not shown), the “hERG current change (%, negative = inhibition) at 10uM” value is on record as -4.61%. On to `CN1/C(=C\P(=O)(N(C)C)N(C)C)C(C)(C)c2ccccc21`, for which the “hERG current change (%, negative = inhibition) at 10uM” value turned out to be -6.64%. Regarding `O=C(Nc1cc(Cl)cc(Cl)c1)C1CCC(=O)N1Cc1ccccc1Cl` (stereo not shown), the “hERG current change (%, negative = inhibition) at 10uM” value is 8.65%. Consider `Clc1ccc2c(c1)C(c1ccccc1Cl)=NCc1nncn1-2`, for which the “hERG current change (%, negative = inhibition) at 10uM” value was -4.37%.

`CC(=O)c1ccc(NC(=O)CCCC(=O)c2ccccc2)cc1`: the “hERG current change (%, negative = inhibition) at 10uM” value worked out at 12.6%. For `CCn1nc(C)c(CN2CCC(n3nccc3NC(=O)Cc3ccccc3)CC2)c1C`, the “hERG current change (%, negative = inhibition) at 10uM” value was 6.57%.

Take `O=C1NC(=O)/C(=C\c2ccccc2OCc2cccc([N+](=O)[O-])c2)N1`: the “hERG current change (%, negative = inhibition) at 10uM” value is -5.66%. The value for `CCOC(=O)c1cnn(-c2ccccc2)c1NC(=O)CN1CCOCC1` was 16.1%; that for `CCc1nc(-c2ccccc2)cc(=O)[nH]1` was -6.29%; that for `COc1ccc(CC(=O)NCc2nnc(SCC(=O)Nc3nccs3)n2C)cc1` was 17.3%. For `CCCCOc1ccccc1C1NC(=O)NC(C)=C1C(=O)OCCOCC` (stereo not shown), the “hERG current change (%, negative = inhibition) at 10uM” value is given as -8.27%. In the case of `CCOC(=O)C1=C(CN2CCC(C)CC2)NC(=O)NC1c1ccc(Cl)cc1` (stereo not shown), the “hERG current change (%, negative = inhibition) at 10uM” value is -37.6%. Then `N#Cc1ccc(COc2ccc(CCO)cc2-n2nc3ccccc3n2)cc1`, with -66.6%; and `OCCN1CCN(CCCN2c3ccccc3Sc3ccc(Cl)cc32)CC1`, with -49.3%; and `Cc1ccccc1Nc1nc(N)nc(CSc2ccc(F)cc2)n1`, with -50.4%. For the compound `O=C(CN1CCN(S(=O)(=O)c2ccc(F)cc2)CC1)NCC1(N2CCOCC2)CCCCC1`, the “hERG current change (%, negative = inhibition) at 10uM” value is on record as -18.6%. As to `CCCCNC(=S)NNC(=O)c1cc(-c2cccnc2)nc2ccccc12`, the “hERG current change (%, negative = inhibition) at 10uM” value was -7.41%. Then `CCOC(=O)CSc1nnc(-c2cccs2)n1-c1ccccc1`, with -42.8%.
